Values joined by “and” are separate entries in the source; they are usually repeats but may differ in a detail not shown here. Equal values may be shown once. Inconclusive results are not listed. Where a structure was tested more than once in an assay, its records may differ in their call. Active and inactive are the calls of the source. Unless noted, calls follow the shape of the dose curve; as a rule, active = well fitted curve in the direction sought with a large enough effect in the repeat runs; inconclusive = weak or mixed curves; inactive = no such curve, though single readings can be large; an effect the other way counts as inactive or inconclusive.
Legend:
[1] = qHTS assay to identify small molecule agonists of the androgen receptor (AR) signaling pathway in the presence of an antagonist - cell viability counter screen (AID 1259379); also: nearly all actives have a fitted effect of over 25% in size; also: potency is read from the fitted curve at half-maximal effect
Method in brief: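 MDA-kb2 cells (MMTV-luciferase, AR/GR), 3,000/well, 5 h attachment, then 3.0 µM nilutamide (final) and compounds at 15 concentrations. Viability by CellTiter-Fluor fluorescence after 16 h at 37 °C, 0% CO2, in the reporter wells.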

[2] = qHTS assay to identify small molecule agonists of the estrogen receptor beta (ER-beta) signaling pathway - cell viability counter screen (AID 1259380); also: nearly all actives have a fitted effect of over 30% in size
Method in brief: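 ER-beta-UAS-bla HEK293T cells in medium with 2% charcoal-stripped FBS, pre-incubated 6 hr, then treated 16 hr at 37C. Cytotoxicity read in the same wells by CellTiter-Glo luminescence after 30 min at room temperature.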

[3] = qHTS assay to identify small molecule antagonists of the estrogen receptor beta (ER-beta) signaling pathway - cell viability counter screen (AID 1259382);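 also: HEK293T cells carrying ER-beta-UAS-bla reporter stimulated with estradiol; series mostly up to about 92 µM; nearly all actives have a fitted effect of over 55% in size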
Method in brief: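 ER-beta-UAS-bla HEK293T cells in 2% charcoal-stripped FBS medium, treated with compound plus 1 nM 17-beta-estradiol for 16 h at 37C. Viability read by CellTiter-Glo luminescence after 30 min at room temperature in the same wells.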

[4] = target: Estrogen receptor (Homo sapiens) (UniProt P03372); assay: qHTS assay to identify small molecule agonists of the estrogen receptor alpha (ER-alpha) signaling pathway in the presence of an antagonist (AID 1259383; calls by dose curve; also: nearly all actives have a fitted effect of over 15% in size; also: potency is read from the fitted curve at half-maximal effect; as to activation: top concentration of the series differs between compounds)
Chain of Estrogen receptor (Homo sapiens) (P03372 whole entry, looked up): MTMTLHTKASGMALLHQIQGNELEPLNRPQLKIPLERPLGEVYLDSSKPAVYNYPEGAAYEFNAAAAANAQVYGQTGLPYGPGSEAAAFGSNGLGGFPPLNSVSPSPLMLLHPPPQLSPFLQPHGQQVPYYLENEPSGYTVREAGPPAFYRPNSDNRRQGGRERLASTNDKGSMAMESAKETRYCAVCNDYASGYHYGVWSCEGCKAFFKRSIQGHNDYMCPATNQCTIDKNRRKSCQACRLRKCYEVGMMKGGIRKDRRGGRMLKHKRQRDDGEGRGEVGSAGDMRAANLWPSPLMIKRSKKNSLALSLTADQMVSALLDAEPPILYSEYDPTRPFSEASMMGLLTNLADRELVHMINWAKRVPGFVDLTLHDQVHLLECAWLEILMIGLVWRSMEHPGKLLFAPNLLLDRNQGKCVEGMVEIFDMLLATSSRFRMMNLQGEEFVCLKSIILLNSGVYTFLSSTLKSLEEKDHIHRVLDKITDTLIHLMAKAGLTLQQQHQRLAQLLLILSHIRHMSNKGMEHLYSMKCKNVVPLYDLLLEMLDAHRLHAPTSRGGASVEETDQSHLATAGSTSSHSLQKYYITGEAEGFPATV
Method in brief: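 VM7Luc4E2 cells express endogenous full-length ER-alpha with an ERE-luciferase reporter and were hormone-deprived for 5 days. Compounds at 15 concentrations were added with 10.0nM ICI-182,780 for 22hr at 37C. Luminescence was read with ONE-Glo.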

[5] = qHTS assay to identify small molecule agonists or antagonists of the thyroid stimulating hormone receptor (TSHR) signaling pathway - wild type cell line counter screen (AID 1259384; calls by dose curve)
Method in brief: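 Wild-type HEK293 cells were plated 18 h at 37 C/5% CO2, pin-dosed with compound plus Ro20-1724 medium, held 30 min at room temperature, then given cAMP-d2 and anti-cAMP-cryptate; fluorescence was read after 1 h. Fifteen concentrations, triplicate.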

[6] = target: Thyrotropin receptor (Homo sapiens) (UniProt P16473); assay: qHTS assay to identify small molecule antagonists of the thyroid stimulating hormone receptor (TSHR) signaling pathway (AID 1259385; calls by dose curve; also: nearly all actives have a fitted effect of over 20% in size)
Chain of Thyrotropin receptor (Homo sapiens) (P16473 whole entry, looked up): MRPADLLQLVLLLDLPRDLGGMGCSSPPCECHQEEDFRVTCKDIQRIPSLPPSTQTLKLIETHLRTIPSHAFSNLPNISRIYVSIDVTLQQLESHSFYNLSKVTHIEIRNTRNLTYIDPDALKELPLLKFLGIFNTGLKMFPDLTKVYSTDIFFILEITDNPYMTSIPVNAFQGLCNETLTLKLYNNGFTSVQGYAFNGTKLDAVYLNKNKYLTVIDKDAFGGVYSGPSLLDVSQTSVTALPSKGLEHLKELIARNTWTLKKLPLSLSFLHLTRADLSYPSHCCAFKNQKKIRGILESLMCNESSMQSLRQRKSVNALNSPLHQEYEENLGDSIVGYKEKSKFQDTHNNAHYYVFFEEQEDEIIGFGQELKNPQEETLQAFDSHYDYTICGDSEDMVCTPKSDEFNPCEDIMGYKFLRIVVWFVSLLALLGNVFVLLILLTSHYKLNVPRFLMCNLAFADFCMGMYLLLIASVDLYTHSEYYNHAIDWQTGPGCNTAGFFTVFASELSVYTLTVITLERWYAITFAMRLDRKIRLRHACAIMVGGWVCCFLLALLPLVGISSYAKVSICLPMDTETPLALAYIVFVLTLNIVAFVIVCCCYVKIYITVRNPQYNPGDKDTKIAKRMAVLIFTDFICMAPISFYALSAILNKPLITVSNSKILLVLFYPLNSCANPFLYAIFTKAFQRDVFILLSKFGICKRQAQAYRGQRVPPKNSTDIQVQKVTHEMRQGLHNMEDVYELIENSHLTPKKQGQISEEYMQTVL
Method in brief: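 TSHR-HEK293 cells were plated and held 18 h at 37C/5% CO2, then given compound plus Ro20-1724 and stimulated with TSH at 1.5 ng/mL final. After 30 min at room temperature, cAMP was detected with cAMP-d2/anti-cAMP-cryptate (1 h) by fluorescence.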

[7] = qHTS assay to identify small molecule agonists of the estrogen receptor alpha (ER-alpha) signaling pathway in the presence of an antagonist - cell viability counter screen (AID 1259386);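 also: cells exposed to compounds for 22 h at 37 °C before the viability read; nearly all actives have a fitted effect of over 30% in size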; also: potency is read from the fitted curve at half-maximal effect
Method in brief: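 Cell viability in VM7Luc4E2 cells (endogenous full-length ER-alpha) measured by CellTiter-Fluor fluorescence in the same wells as the luciferase screen. Cells pre-cultured 5 days in charcoal-stripped serum, then treated 22 h with compounds at 15 concentrations plus 10.0nM ICI-182,780.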

[8] = target: Progesterone receptor (Homo sapiens) (UniProt P06401); assay: qHTS assay to identify small molecule agonists of the progesterone receptor (PR) signaling pathway (AID 1346784; calls by dose curve; also: nearly all actives have a fitted effect of over 30% in size; also: potency is read from the fitted curve at half-maximal effect)
Chain of Progesterone receptor (Homo sapiens) (P06401 whole entry, looked up): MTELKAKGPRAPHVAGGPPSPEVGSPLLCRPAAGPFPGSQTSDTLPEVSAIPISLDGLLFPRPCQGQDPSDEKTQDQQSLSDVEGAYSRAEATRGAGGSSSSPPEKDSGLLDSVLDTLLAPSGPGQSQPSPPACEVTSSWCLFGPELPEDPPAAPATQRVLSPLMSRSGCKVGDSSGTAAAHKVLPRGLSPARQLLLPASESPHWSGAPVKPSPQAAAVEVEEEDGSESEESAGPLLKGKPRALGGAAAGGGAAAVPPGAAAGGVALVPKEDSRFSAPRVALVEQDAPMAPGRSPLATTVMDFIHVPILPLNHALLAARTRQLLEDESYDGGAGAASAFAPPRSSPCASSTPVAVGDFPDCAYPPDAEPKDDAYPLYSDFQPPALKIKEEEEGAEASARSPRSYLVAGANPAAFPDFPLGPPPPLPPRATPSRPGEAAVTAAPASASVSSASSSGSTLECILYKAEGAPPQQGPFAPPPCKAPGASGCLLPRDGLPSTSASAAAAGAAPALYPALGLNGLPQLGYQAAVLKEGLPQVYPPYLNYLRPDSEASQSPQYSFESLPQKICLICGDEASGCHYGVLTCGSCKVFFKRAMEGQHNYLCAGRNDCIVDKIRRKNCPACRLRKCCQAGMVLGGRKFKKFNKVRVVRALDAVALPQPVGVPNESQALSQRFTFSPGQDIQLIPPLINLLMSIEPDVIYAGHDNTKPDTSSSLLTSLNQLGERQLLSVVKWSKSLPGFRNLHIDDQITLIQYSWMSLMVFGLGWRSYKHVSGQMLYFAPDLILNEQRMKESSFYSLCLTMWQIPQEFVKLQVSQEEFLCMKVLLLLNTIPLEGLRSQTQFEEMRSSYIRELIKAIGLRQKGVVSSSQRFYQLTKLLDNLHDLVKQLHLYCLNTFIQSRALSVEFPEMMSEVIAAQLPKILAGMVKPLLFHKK
Method in brief: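 The screen uses PR-UAS-bla HEK 293T cells in charcoal-stripped serum (2%). Compounds are applied for 16 hr at 37C after a 6 hr pre-incubation, and reporter activity is detected with a FRET beta-lactamase substrate after 2 hr at room temperature.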

[9] = target: Progesterone receptor (Homo sapiens) (UniProt P06401); assay: qHTS assay to identify small molecule antagonists of the progesterone receptor (PR) signaling pathway (AID 1346795; active = well fitted inhibition curve with a large enough effect in the signal ratio in the repeat runs, not every such curve was filed as active; the % refers to the signal ratio)
Method in brief: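 After 6 hr plating at 37C in 2% stripped-serum medium, PR-UAS-bla HEK293T cells got compounds, then 1 nM R5020. Sixteen hours later, LiveBLAzer substrate was applied for 2 hr at room temperature and fluorescence was recorded.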

[10] = qHTS assay to identify small molecule antagonists of the progesterone receptor (PR) signaling pathway - cell viability counter screen (AID 1346798); also: series mostly up to about 92 µM; nearly all actives have a fitted effect of over 50% in size
Method in brief: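 Viability was determined by ATP-based luminescence (CellTiter-Glo) in PR-UAS-bla HEK293T cells cultured in 2% charcoal-stripped serum and incubated 16 hr with compounds under R5020 stimulation.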

[11] = qHTS assay to identify small molecule agonists of the progesterone receptor (PR) signaling pathway - cell viability counter screen (AID 1346799; calls by dose curve; also: nearly all actives have a fitted effect of over 45% in size)
Method in brief: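 Viability was scored by ATP luminescence (CellTiter-Glo, 30 min, room temperature) in the same wells used for the reporter readout, after 16 hr compound exposure of PR-UAS-bla HEK293T cells.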

[12] = qHTS assay to identify small molecule antagonists of the TGF-beta/Smad signaling pathway - cell viability counter screen (AID 1346824); also: nearly all actives have a fitted effect of over 50% in size
Method in brief: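 SBE-bla HEK 293T cells were plated overnight at 37 C, then given compounds in DMSO plus TGF-beta1 (added as 0.25 ng/mL solution) for 5 hr. After the bla read, CellTiter-Glo was added to the same wells and luminescence read after 30 min at room temperature.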

[13] = qHTS assay to identify small molecule agonists of the TGF-beta/Smad signaling pathway - cell viability counter screen (AID 1346829); also: top concentration of the series differs between compounds; nearly all actives have a fitted effect of over 45% in size
Method in brief: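 Here the cytotoxicity of library compounds is measured in SBE-bla HEK 293T cells treated for 5 hr, using CellTiter-Glo added to wells already read for the beta-lactamase reporter.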

[14] = qHTS assay to identify small molecule agonists of the TGF-beta/Smad signaling pathway (AID 1346859; active = well fitted activation curve with a large enough effect in the signal ratio in the repeat runs, not every such curve was filed as active; the % refers to the signal ratio; also: series mostly up to about 77 µM)
Method in brief: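 Dual-wavelength fluorescence (460/530 nm emission) quantified beta-lactamase expression under the Smad binding element in HEK 293T cells following 5 hr compound treatment at 37 C.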

[15] = Human pregnane X receptor (PXR) small molecule agonists, qHTS cell viability counter screen (AID 1346977); also: nearly all actives have a fitted effect of over 50% in size; also: potency is read from the fitted curve at half-maximal effect
Method in brief: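 HepG2 cells stably carrying the PXR-Luc reporter are cultured with 5% charcoal-stripped FBS and treated with compounds for 24hr. CellTiter-Fluor is added at 23hr and fluorescence is read after 1hr.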

[16] = Caspase-3/7 induction in HepG2 cells by small molecules, qHTS assay (AID 1346978); also: nearly all actives have a fitted effect of over 15% in size
Method in brief: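 Wild-type HepG2 cells (2,000/well) were settled 5 h at 37 C, 5% CO2, then exposed to compounds in DMSO for 17 h. Caspase-3/7 activity was read by luminescence 30 min after adding Caspase-Glo 3/7 reagent at room temperature.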

[17] = target: Androgen receptor (Homo sapiens) (UniProt P10275); assay: qHTS assay to identify small molecule agonists of the androgen receptor (AR) signaling pathway in the presence of an antagonist (AID 1259381; calls by dose curve; also: potency is read from the fitted curve at half-maximal effect; nearly all actives have a fitted effect of over 15% in size)
Chain of Androgen receptor (Homo sapiens) (P10275 whole entry, looked up): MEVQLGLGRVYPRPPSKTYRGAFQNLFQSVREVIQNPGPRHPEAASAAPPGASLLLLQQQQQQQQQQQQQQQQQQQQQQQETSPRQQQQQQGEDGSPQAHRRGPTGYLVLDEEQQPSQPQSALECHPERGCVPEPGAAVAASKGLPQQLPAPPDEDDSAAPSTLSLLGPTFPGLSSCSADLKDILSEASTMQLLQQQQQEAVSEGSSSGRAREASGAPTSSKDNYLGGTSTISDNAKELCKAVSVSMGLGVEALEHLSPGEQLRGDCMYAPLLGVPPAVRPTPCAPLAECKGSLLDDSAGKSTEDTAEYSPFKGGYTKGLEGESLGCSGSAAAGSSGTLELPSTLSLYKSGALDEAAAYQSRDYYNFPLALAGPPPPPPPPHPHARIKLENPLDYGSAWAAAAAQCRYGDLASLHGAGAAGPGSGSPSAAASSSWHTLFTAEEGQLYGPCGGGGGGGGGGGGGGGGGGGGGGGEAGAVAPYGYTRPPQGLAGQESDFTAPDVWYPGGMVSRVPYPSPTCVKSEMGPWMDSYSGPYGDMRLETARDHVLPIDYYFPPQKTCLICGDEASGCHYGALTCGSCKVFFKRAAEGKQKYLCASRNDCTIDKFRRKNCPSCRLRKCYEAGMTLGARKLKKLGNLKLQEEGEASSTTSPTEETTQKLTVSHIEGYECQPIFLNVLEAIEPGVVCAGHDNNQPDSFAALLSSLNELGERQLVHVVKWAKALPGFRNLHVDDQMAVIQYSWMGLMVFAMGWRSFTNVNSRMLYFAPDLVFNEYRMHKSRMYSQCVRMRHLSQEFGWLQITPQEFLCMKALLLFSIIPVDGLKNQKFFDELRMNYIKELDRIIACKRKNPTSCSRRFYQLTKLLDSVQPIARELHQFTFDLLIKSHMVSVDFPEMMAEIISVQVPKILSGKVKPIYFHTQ
Method in brief: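 MDA-kb2 cells carrying MMTV-luciferase (AR/GR responsive), 3,000 cells/well, co-treated with 3.0 uM nilutamide final. Compounds at 15 concentrations, 16 hr at 37C without CO2. Luciferase luminescence read after 30 min with ONE-Glo.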

[18] = target: Thyrotropin-releasing hormone receptor (Homo sapiens) (UniProt P34981); assay: qHTS assay to identify small molecule agonists of the thyrotropin-releasing hormone receptor (TRHR) signaling pathway (AID 1346891; calls by dose curve;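 also: HEK293 cells expressing TRHR with calcium dye readout; series mostly up to about 58 µM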)
Chain of Thyrotropin-releasing hormone receptor (Homo sapiens) (P34981 whole entry, looked up): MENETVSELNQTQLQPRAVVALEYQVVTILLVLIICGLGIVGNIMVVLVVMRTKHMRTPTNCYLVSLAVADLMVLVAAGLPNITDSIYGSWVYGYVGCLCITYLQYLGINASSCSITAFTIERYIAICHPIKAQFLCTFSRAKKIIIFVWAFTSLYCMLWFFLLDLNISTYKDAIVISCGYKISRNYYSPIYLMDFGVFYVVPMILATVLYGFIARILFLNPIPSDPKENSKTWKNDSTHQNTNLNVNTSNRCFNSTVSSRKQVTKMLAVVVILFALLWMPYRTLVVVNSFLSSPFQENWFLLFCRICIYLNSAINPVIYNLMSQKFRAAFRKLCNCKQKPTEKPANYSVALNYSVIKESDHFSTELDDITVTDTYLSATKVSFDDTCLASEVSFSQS
Method in brief: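 Kinetic fluorescence (3 min, 1 s intervals) reported intracellular calcium after compound transfer onto TRHR-Hek293 cells pre-loaded with dye for 2 h at 37 °C.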

Measured: Potency

N=C(N)c1ccc(OCCCCCOc2ccc(C(=N)N)cc2)cc1
inactive: [1] | [2] | [3] | [4] | [5] | [6] | [7] | [8] | [9] | [10] | [11] | [12] | [13] | [14] | [15] | [16]

O=C1NC(=O)c2ccccc21
inactive: [1] | [2] | [3] | [5] | [6] | [7] | [8] | [9] | [10] | [11] | [12] | [13] | [14] | [15] | [16]

Oc1ccc(/C=C/c2cc(O)cc(O)c2)cc1
inactive: [1] | [2] | [3] | [5] | [6] | [7] | [10] | [11] | [12] | [13] | [14] | [18] | [15] | [16]
active: [17] 1950 nM | [4] 4.37 µM and 8.63 µM and 13.3 µM

O=S(=O)(O)NC1CCCCC1
4.12 µM (active) and inactive: [8]
inactive: [1] | [2] | [3] | [5] | [6] | [7] | [9] | [10] | [11] | [12] | [13] | [14] | [15] | [16]

O=C1CN(/N=C/c2ccc([N+](=O)[O-])o2)C(=O)N1
active: [1] 27.2 µM and 61.1 µM and 23.7 µM | [7] 30.5 µM and 54.5 µM and 18.8 µM | [15] 27.2 µM and 68.6 µM and 26.6 µM
inactive: [3] | [4] | [5] | [6] | [8] | [9] | [10] | [11] | [12] | [13] | [14] | [16]

From PubChem BioAssay (Tox21)
